Compound activity (PubChem BioAssay)
Methyltransferases = Primary Screen for Target Class Profiling of Small Molecule Inhibitors of Methyltransferases | purified enzyme, MTase-Glo SAH luminescence; hits give low values | calls only at 40 µM | actives 3.9% (n = 25,000) | AID 1745853, 2022; call rule not given here
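Each enzyme was reacted with SAM and its substrate, with compounds tested once at 40 uM; SAH formed was read by MTase-Glo luminescence.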
MTase-Glo counter = Counterscreen for Target Class Profiling of Small Molecule Inhibitors of Methyltransferases; shares compounds with Methyltransferases; MTase-Glo coupled enzymes, SAH conversion luminescence, no MTase; Potency, µM (doses to about 57.3 µM), hits mostly inhibitors; actives 6% (n = 180); AID 1745851, 2022; active = well fitted inhibition curve with a large enough effect
Calls only. The full list was thinned out, with hits kept by preference.

What do the screens show for `CC(=O)Nc1ccc(C(=O)NCc2nn(Cc3ccccc3)c3ccccc23)cc1`?
Methyltransferases: inactive

What do the screens show for `COc1ncccc1-c1nccn2c(C3CN(Cc4ccccc4O)C3)ncc12`?
Methyltransferases: active; MTase-Glo counter: inactive

How did O=C1N[C@@H]2CCN(C(=O)c3ccc(-c4ccccc4)cc3)[C@@H]2C(=O)N1Cc1ccccc1 do in these assays?
Methyltransferases: inactive

Results for CCCn1c(=O)c2ccc(C(=O)NC3CCCCC3)cc2n2c(=O)n(CC(=O)NC(C)C)nc12 ?
Methyltransferases: inactive

What do the screens show for `CCOC(=O)c1cc2n(n1)CC(C)(C(=O)NCc1ccc(C)cc1)N(c1ccc(CC)cc1)C2=O` (configuration not stated)?
Methyltransferases: inactive

What do the screens show for `CC(C)Oc1ccc(CNC(=O)C(C)n2ccc3cc(S(=O)(=O)N4CCCC4)ccc32)cc1` (configuration not stated)?
Methyltransferases: inactive

What do the screens show for `Cc1ccc(Cn2c(=O)c3ccc(C(=O)NC(C)C)cc3n3c(=O)n(Cc4ccccc4)nc23)cc1`?
Methyltransferases: inactive

Results for CC1(C(=O)NC2CCCCCC2)Cn2c(cc3sccc32)C(=O)N1c1cccc(Cl)c1 (configuration not stated) ?
Methyltransferases: inactive

What do the screens show for `CN1CCCC2(C1)CN(C)c1ccc(C(=O)NCC3CCCCC3)cc12` (configuration not stated)?
Methyltransferases: active; MTase-Glo counter: inactive

Results for CC1(C(=O)NC2CCCCCCC2)Cn2c(ccc2-c2ccco2)C(=O)N1Cc1ccccc1F (configuration not stated) ?
Methyltransferases: inactive

Results for O=C(Cn1nc2n(CCc3ccccc3)c(=O)c3ccccc3n2c1=O)NCc1ccccc1 ?
Methyltransferases: inactive

Results for O=C(Cn1c(=O)oc2cc(S(=O)(=O)NC3CCCC3)ccc21)NCc1ccc(F)cc1 ?
Methyltransferases: inactive

What do the screens show for `CNC(=O)NCCc1ncc(C)n1C1CCCCCCC1`?
Methyltransferases: active; MTase-Glo counter: inactive

What do the screens show for `COc1ccc(CNC(=O)c2cc3n(n2)CC(C)(C(=O)NCc2ccc(F)cc2)N(C)C3=O)cc1` (configuration not stated)?
Methyltransferases: inactive

What do the screens show for `COc1ccc(N2CCN(C(=O)c3cccc(Nc4nc5ccccc5n5nnnc45)c3)CC2)cc1`?
Methyltransferases: inactive

What do the screens show for `C=CCn1c(=O)c2ccc(C(=O)NC(C)CC)cc2n2c(=O)n(CC(=O)Nc3cccc(F)c3)nc12` (configuration not stated)?
Methyltransferases: inactive

Results for O=C(NCC1CCN(c2cc(-c3ccccc3)[nH]n2)CC1)c1ccc2nc[nH]c2c1 ?
Methyltransferases: inactive

Results for COc1cccc(Nc2cc3c(cn2)CN(Cc2cccnc2)CCN3)c1 ?
Methyltransferases: active; MTase-Glo counter: inactive

How did COc1ccc(OC)c(CCNC(=O)Cn2ccc3cc(S(=O)(=O)N4CCCC4)ccc32)c1 do in these assays?
Methyltransferases: inactive

How did COc1cc(Br)c(Nc2nc(-c3c(C)nc4ncccn34)cs2)c(Br)c1 do in these assays?
Methyltransferases: inactive

What do the screens show for `Cc1ccc(CNC(=O)c2cc3n(n2)CC(C)(C(=O)NC2CCCCC2)N(C)C3=O)cc1` (configuration not stated)?
Methyltransferases: inactive

What do the screens show for `CCCn1c(=O)c2cc(F)ccc2n2c(SCc3cccc(F)c3)nnc12`?
Methyltransferases: inactive

How did CCOC(=O)c1cc2n(n1)CC(C)(C(=O)NC1CCCCC1)N(Cc1ccc(OCC)cc1)C2=O (configuration not stated) do in these assays?
Methyltransferases: inactive

How did COC1CCN(c2cc(-c3ccsc3)nc3c(C)noc23)CC1 do in these assays?
Methyltransferases: active; MTase-Glo counter: inactive

How did CCCN1C(=O)c2cc(C(=O)NCCN(C)C)nn2CC1(C)C(=O)NC1CCCC1 (configuration not stated) do in these assays?
Methyltransferases: inactive

How did CC1CCN(S(=O)(=O)c2ccc3c(c2)oc(=O)n3CC(=O)N2CCC(Cc3ccccc3)CC2)CC1 do in these assays?
Methyltransferases: inactive

What do the screens show for `COc1ccc2[nH]c(CNc3cc(C4CC(N)C4)nc(C)n3)cc2c1` (configuration not stated)?
Methyltransferases: active; MTase-Glo counter: inactive

Results for COc1ccc(CNc2cc3c(cn2)CN(Cc2ccccc2)CCN3)cc1OC ?
Methyltransferases: active; MTase-Glo counter: inactive

What do the screens show for `Cc1ccccc1CNC(=O)c1cc2n(n1)CC(C)(C(=O)NC1CCCC1)N(C)C2=O` (configuration not stated)?
Methyltransferases: inactive

Results for COc1ccc(C(=O)N(Cc2ccccc2)S(=O)(=O)c2ccc3c(c2)n(C)c(=O)n3C)cc1 ?
Methyltransferases: inactive
